CF NFkB block: inhibitors of PAF-induced NF-kB signaling, primary screen, cell-based, GFP fluorescence, uHTS; inhibition, % at 5 µM; AID 588850, 2011; 360,000 tested, 0.86% active; KKLEB NF-kB-GFP reporter, GFP fluorescence overnight;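 active means at least 50% inhibition at 5 µM, scaled per plate between neutral and stimulator controls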;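 further: PAF is a Pseudomonas aeruginosa culture filtrate used as stimulus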
TWEAK-Fn14 inh: inhibitors of TWEAK-Fn14 signaling, primary screen, luciferase reporter cells, uHTS | TWEAK-stimulated Fn14 reporter cells, luciferase luminescence, 8 h | inhibition, % at 10 µM | 360,000 tested, 2% active | AID 1159606, 2016; in the data active means inhibition above about 50%
TROY NFkB inh: inhibitors of TROY-driven NF-kB signaling, primary screen, Q293 LMP1-TROYcd cells, NF-kB luciferase, uHTS; 360,000 tested, 0.98% active; Q293 LMP1-TROYcd NF-kB luciferase reporter, 4 h; inhibition, % at 10 µM;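 active means compounds whose plate-normalised and pattern-corrected inhibition of the luciferase reporter signal at the single screening dose is 50% or more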
KKLEB cytotox: cytotoxicity in KKLEB CF airway cells, primary screen, cytotoxicity control for CF NF-kB inhibitor project, cell-based, uHTS, fluorescence assay plates; 360,000 tested, 0.36% active; AID 602141, 2011; activity change (cytotoxicity), % at 5 µM; KKLEB CF airway cells viability, ATPlite luminescence, overnight; hits give low values; cells stimulated with P. aeruginosa culture filtrate;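 active means corrected activity change at or below -50% at 5 µM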
Peg3 promoter: Peg3 promoter-driven luciferase inhibitors, primary screen, cell-based, HeLa, luciferase luminescence | HeLa PEG-Prom luciferase reporter, overnight | inhibition, % at 20 µM | 360,000 tested, 1.7% active;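 active means inhibition of at least 50% at 20 µM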
HIF-2a block: HIF-2a reporter inhibitors, primary screen, luminescence, 786-0 RCC cells | 786-0 RCC cells HIF-2a reporter, luciferase luminescence, overnight | inhibition, % at 18.8 µM | 360,000 tested, 0.72% active;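 active means inhibition of the luminescence signal of 40% or more relative to plate controls, in a single-dose primary screen at 18.75 µM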
A number is an active result; 0 = inactive; - = no result given. Shown are actives, neighbours in structure and some others; about 4% of the full set was active somewhere.

SMILES | CF NFkB block | TWEAK-Fn14 inh | TROY NFkB inh | KKLEB cytotox | Peg3 promoter | HIF-2a block
CCOc1cccnc1Sc1ccccc1 | 0 | 0 | 0 | 0 | 0 | 0
CCOC(=O)c1ccc2ncc(C(=O)OCC)c(Nc3ccc(N4CCOCC4)cc3)c2c1 | 65.4 | 53.0 | 0 | 0 | 88.1 | 0
CC(=O)c1ccc(N(C(=O)CNC(=O)c2cccs2)C(C(=O)NCC2CCCO2)c2ccccc2)cc1 (centres undefined) | 0 | 0 | 0 | 0 | 93.9 | 0
C=CCNc1ccc(N2C(=O)CCCC2=O)cc1[N+](=O)[O-] | 0 | 74 | 0 | 0 | 0 | 0
CN(C)c1ccc(/C=C/c2c([N+](=O)[O-])c(=O)n(C)c(=O)n2C)cc1 | 0 | 0 | 0 | 0 | 0 | 0
Cc1c(C(=O)N(C)Cc2ccccc2)oc2ccc(S(=O)(=O)N3CCCC3)cc12 | 0 | 0 | 0 | 0 | 0 | 0
CCOC(=O)c1ccccc1NC(=O)COC(=O)c1cc([N+](=O)[O-])ccc1N1CCOCC1 | 0 | 0 | 0 | 0 | 0 | 0
Cc1nc2ccc(NC(=O)c3cccs3)cc2c(=O)n1Cc1ccc(Cl)cc1 | 0 | 83 | 70 | 0 | 0 | 0
COc1ccc(-c2cc(NC=O)c3ncc(-c4ccc(C(C)=O)cc4)n3c2)cn1 | 0 | 0 | 0 | 0 | 57 | 0
c1ccc(CN2CCN(c3ncnc4c3[nH]c3ccccc34)CC2)cc1 | 0 | 97 | 67 | 0 | 56 | 0
Nc1nc(CCl)nc(Nc2ccc3ccccc3c2)n1 | 78 | 0 | 0 | 0 | 0 | 0
CC(C)(C)OC(=O)NCc1ccc(NC(=O)c2nc[nH]c2C(=O)NCCCNC(=O)c2[nH]cnc2C(=O)Nc2ccc(CNC(=O)OC(C)(C)C)cc2)cc1 | 0 | 73.4 | 0 | 0 | 78.3 | 0
Cc1oc(-c2ccccc2Cl)nc1CSCC(=O)O | 0 | 0 | 0 | 0 | 0 | 0
CCOC(=O)c1c(-c2ccc(C)o2)csc1NC(=O)CSc1nnc(C)s1 | 0 | 0 | 0 | 0 | 0 | 0
CCCCC(CCC(=O)O)(C(=O)OCC)c1csc(Nc2ccccc2)n1 (centres undefined) | 0 | 0 | 0 | 0 | 0 | 0
Cc1cc(=O)[nH]c(SCc2cccc3ccccc23)n1 | 0 | 0 | 0 | 0 | 0 | 0
C=CC[n+]1c(-c2ccc(C)cc2)csc1Nc1ccc(NC(C)=O)cc1 | 0 | 51.2 | 0 | 0 | 0 | 90.5
O=C(COc1ccccc1)Nc1cccc(-c2nc3cc4ccccc4cc3[nH]2)c1 | 0 | 77.0 | 0 | 0 | 0 | 0
O=c1cccc2n1Cc1cc3ccccc3nc1-2 | 0 | 0 | 0 | 0 | 0 | 0
COc1cc(C(=O)NCCOc2cc(C)ccc2C(C)C)cc(OC)c1OC | 0 | 62 | 0 | 0 | 0 | 0
NC(=O)C1CCN(S(=O)(=O)c2ccc3c(c2)OCCO3)CC1 | 0 | 0 | 0 | 0 | 0 | 0
CCN(CC)CCOc1ccc(/C(=C(\Cl)c2ccccc2)c2ccccc2)cc1 | 0 | 0 | 0 | 0 | 81 | 0
CCC(Sc1nc2n[nH]c(C)c2c(=N)n1-c1cccc(Cl)c1)C(=O)NCCOC (centres undefined) | 0 | 0 | 0 | 0 | 0 | 0
O=C(O)c1cccc(S(=O)(=O)N2CCC(n3nnc4cc(C(F)(F)F)ccc43)CC2)c1 | 0 | 0 | 0 | 0 | 0 | 0
O=C(Nc1ccccc1)C1=C[C@H](C2CCCCC2)C[C@H](OCCCCO)O1 | 0 | 57.5 | 66.7 | 0 | 0 | 0
COc1ccc(CN(C)C(=O)C2CCN(S(=O)(=O)c3cccs3)CC2)cc1F | 0 | 0 | 0 | 0 | 0 | 0
CC(=O)N(c1ccc2oc(=O)sc2c1)S(=O)(=O)c1ccccc1 | 0 | 0 | 0 | 0 | 0 | 0
c1ccc(OCCOCCOc2ccccc2)cc1 | 0 | 0 | 0 | 0 | 0 | 0
C/C(=N\N=C(N)N)c1cc(Cl)ccc1Cl | 0 | 0 | 0 | 0 | 0 | 0
O=C(Nc1c(-c2ccc(Cl)cc2)[nH][nH]c1=O)c1ccccn1 | 0 | 0 | 0 | 0 | 0 | 0

Assay outcomes deposited in PubChem by Sanford-Burnham Center for Chemical Genomics.
